Inhibition data for 95 compounds are collected here from PubChem BioAssay AID1578 (Sanford-Burnham Center for Chemical Genomics, 2009).

About 3,000 (1%) of roughly 290,000 compounds were called active. This is one part of a sample in which actives are shown more often than they occur. Unmarked numbers belong to inactive results. Rule as the data show it: active = inhibition mostly above about 36% (no sharp cut-off); inactive = mostly below about 34%.

As usually defined, the inhibition is the drop in the measured response relative to a control, in per cent.

The nature of the experiment: inhibition of NOD1-driven NF-kB reporter – cell-based, luminescence, uHTS, primary screen (AID 1578).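 Also: HEK-293T reporter cells stimulated with the NOD1 agonist gamma-tri-DAP.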 Conditions: NOD1-driven NF-kB luciferase reporter cells, at 4 µM, active compounds read high. (Reporter assays use an easily measured gene product as a stand-in for the process of interest.)
On to `COc1cc(/C=C2\C(=O)ON=C2c2ccccc2)cc(Br)c1O`, for which the inhibition is 13.8%.

Consider `CC1(C)C(=O)CC[C@]2(C)C3C(=O)C=C4[C@H]5C[C@@](C)(C(=O)O)CC[C@]5(C)CC[C@]4(C)[C@]3(C)CC[C@@H]12` (stereo not given in full), for which the inhibition was -7.3%.

For `Cc1ccc(/C=C/C(=O)Nc2nc3ccccc3[nH]2)cc1`, the inhibition was -16.1%.

On to `COc1ccccc1N(C(C)=O)c1nc(C)cc(C)c1C#N`, for which the inhibition is -33.1%.

Take `CCOC(=O)c1ccc(NC(=O)c2cc(C)nn2-c2ccccc2)cc1`: the inhibition was -1.2%.

As for `COc1cccc(-c2cc(C(F)(F)F)nc(-n3cccn3)n2)c1`, the inhibition was -19.7%.

As to `COc1cccc(NC(=O)C2CCN(S(=O)(=O)c3ccc4c(c3)CC(C)N4C(C)=O)CC2)c1` (stereo not given), the inhibition was -22.9%.

As to `S=C(Nc1ccc(Cl)cc1Cl)NC1CCCCC1`, the inhibition is -5%.

For the compound `C=CCN1C(=O)S/C(=C/c2ccc(Sc3nc4ccccc4[nH]3)o2)C1=O`, the inhibition was 71.4% (active).

Regarding `NC(=Nc1ccc(Cl)cc1)c1ccccc1`, the inhibition was -49%.

With `N#C/C(=C\c1ccc(Sc2nc3ccccc3[nH]2)o1)c1ccccc1`, the inhibition is 65.2%.

For `O=P(c1ccccc1)(c1ccccc1)C1CCCO1` (stereo not given), the inhibition was 4.7%.

As for `COc1ccc(CCNC(=O)C(=O)NCC2OCCN2C(=O)c2ccc(Cl)cc2)cc1OC` (stereo not given), the inhibition is -3.4%.

`CC12CN3CC(C)(CN(C1)C3c1ccc(F)cc1)C2` (stereo not given): the inhibition is -30.5%.

For the compound `CCN(CC)CCCNc1ncnc2ccccc12`, the inhibition was -25.6%.

With `Cc1oc(-c2ccc3c(c2)OCCO3)cc1C(=O)O`, the inhibition is 89.2% (active).

Regarding `Clc1ccc2nc(-c3ccc4c(c3)OCO4)cn2c1`, the inhibition was -30.6%.

As to `CCSc1nnc(NC(=O)C2CCCCC2)s1`, the inhibition is -31.5%.

Take `Cn1c(SCC(=O)NCC2CCCO2)nc2c(c1=O)SCC2` (stereo not given): the inhibition is -11.7%.

With `COc1ccc(NC(=O)CNC(=O)c2c(C)nn(C)c2Cl)cc1`, the inhibition is -25.4%.

`Cc1ccccc1C1C(=O)c2ccccc2C1=O`: the inhibition was -39.1%.

Regarding `Oc1cccc(Nc2ncnc3ccccc23)c1`, the inhibition is 56% (active).

Turning to `CC(C)C(Sc1nc(-c2ccccc2)cc(-c2ccccc2)c1C#N)C(=O)O` (stereo not given), the inhibition is 52.9% (active).

As for `O=C(CN(Cc1ccco1)C(=O)CNS(=O)(=O)c1ccc(F)cc1)NCCc1ccccc1`, the inhibition is -27.1%.

Turning to `Cc1ccccc1NC(=O)C(=Cc1ccc(C(=O)O)cc1)C(=O)Nc1ccccc1C`, the inhibition was 39.4% (active).

For `O=C(CCCc1ccccc1)NCCCc1ccccc1`, the inhibition is -23.7%.

For `COc1cccc(-n2c(SCC#N)nnc2-c2cnccn2)c1`, the inhibition is 5.2%.

In the case of `COCCCNC(=S)NNC(=O)Cn1nc(C)c(Br)c1C`, the inhibition is 0.3%.

In the case of `Cc1ccccc1Cn1nc(C)c(NC(=O)/C=C/c2cnn(C)c2C)c1C`, the inhibition is -19.1%.

Regarding `O=C(CC1C(=O)NCCN1Cc1ccc(-c2ccccc2)cc1)NCCCn1cccn1` (stereo not given), the inhibition was -27.9%.

Regarding `O=C(NNC1=C(C(=O)C(F)(F)F)CCC1)c1ccc(Cl)cc1`, the inhibition is 19.2%.

On to `CCC(=O)c1ccc(SC(=O)N(C)C)cc1O`, for which the inhibition is -4.8%.

`Cc1ccc(NC(=O)c2ccc(OC(=O)C(C)Oc3ccc(Cl)cc3C)cc2)cc1` (stereo not given): the inhibition was -12.4%.

With `Clc1ccc2nnnc(-c3ccccc3)c2c1`, the inhibition is 63.1% (active).

Consider `Cc1cc(C)c(S(=O)(=O)NCc2cccnc2)cc1C`, for which the inhibition was 9.3%.

With `COc1ccc(-c2nc3cc(C)ccn3c2NCc2ccc3c(c2)OCO3)cc1`, the inhibition was 48.5% (active).

`CCn1c(C)nc2cc(C(=O)NNC(=O)Nc3cccc(Cl)c3)ccc21`: the inhibition is -5.3%.

Take `COc1ccc2c(CC(=O)NCCN3C(=O)S/C(=C\c4cccnc4)C3=O)coc2c1`: the inhibition was 68% (active).

`CCOC(=O)NNC1CC(=O)N(c2ccccc2)C1=O` (stereo not given): the inhibition was -12%.

Take `CN(c1cccc(Cl)c1)S(=O)(=O)c1cccc(C(=O)Nc2nc3ccccc3[nH]2)c1`: the inhibition was 53%.

`Cc1nnc(NC(=O)c2c(F)c(F)c(F)c(F)c2F)s1`: the inhibition was -22.9%.

Consider `Cc1cc(OCC(=O)Nc2ccncc2)ccc1Br`, for which the inhibition was 49.9%.

Turning to `CC(C)(C)NC(=O)CN(C(=O)C1CSC(=O)C1)c1ccc2c(c1)OCCO2` (stereo not given), the inhibition is -20.5%.

As to `O=C(NCCN1C(=O)S/C(=C\c2ccc(Cl)cc2)C1=O)c1ccc(F)c(S(=O)(=O)N2CCOCC2)c1`, the inhibition is -0.6%.

As for `Cc1ccc(N(CCC#N)C(=O)CSc2ccc3c(c2)OCCO3)cc1`, the inhibition was 3.9%.

For `Cc1c(CCO)c(=O)[nH]n1S(=O)(=O)c1ccc(F)cc1`, the inhibition was -15.6%.

In the case of `O=C(NCCN1C(=O)S/C(=C\c2ccc(F)cc2)C1=O)c1cccc(S(=O)(=O)N2CCOCC2)c1`, the inhibition is 21.8%.

As for `CCN(CC)c1ccc(C(=O)NC(=S)N2CCN(Cc3ccc4c(c3)OCO4)CC2)cc1`, the inhibition was -0.4%.

Turning to `NC(=O)c1ccccc1NC(=O)c1ccccc1S(=O)(=O)c1ccccc1[N+](=O)[O-]`, the inhibition was -18.3%.

With `Cc1ccc(C)c(N2CCN(C(=O)CCNC(=O)Cn3ccc4ccccc4c3=O)CC2)c1`, the inhibition is 33%.

As to `Cc1ccc(C(=O)NC(=S)N2CCN(c3cc(C)ccc3C)CC2)cc1`, the inhibition was 55.1% (active).

Regarding `Nc1c(Cl)ncnc1N/N=C/c1ccc2ccccc2n1`, the inhibition was 109% (active).

Consider `Cc1ccccc1-c1ccc(=O)n(CC(=O)Nc2ccc(-n3cnnn3)cc2)n1`, for which the inhibition is -5.3%.

Take `O=C(Nc1ccnn1C1CCN(C2CCCCC2)CC1)c1ccccc1`: the inhibition was -6.5%.

As to `CCN(CCCNC(=O)CN1C(=O)COc2ccccc21)c1cccc(C)c1`, the inhibition was 14.9%.

As for `CCc1c(C)c(C#N)c2nc3ccccc3n2c1N(C)C`, the inhibition was 2%.

In the case of `CC1CCN(c2ncnc3c2cnn3-c2ccccc2)CC1`, the inhibition is -77.4%.

For the compound `O=C(CN1CCCc2ccccc21)NC(=O)NCc1ccccc1`, the inhibition is -4.3%.

As for `CCOc1ccc(C2NCCc3cc(OC)c(OC)cc32)cc1OC` (stereo not given), the inhibition was 83.1% (active).

Consider `COc1ccc(CC(=O)N2CCN(c3cccc(C)c3C)CC2)cc1`, for which the inhibition is -24.5%.

Consider `Cc1cnc(C)c(N2CCN(Cc3nc(-c4cccc(F)c4F)oc3C)CC2)n1`, for which the inhibition is -26.1%.

`CCn1cc(CNC(=O)c2ccc(OC3CCN(Cc4ccccn4)CC3)cc2)cn1`: the inhibition was -0.8%.

Take `CCOC(=O)c1c(CSc2ccc(C)cc2)oc2ccc(O)cc12`: the inhibition was 30%.

In the case of `COc1ccc(OC)c(-n2nnnc2SCC(=O)N2CCN(C(=O)c3ccco3)CC2)c1`, the inhibition is -16.1%.

For `Cc1ccc(N=Nc2ccc3ccccc3c2O)cc1`, the inhibition is 19%.

For the compound `Cn1c(SCC(=O)NCCc2ccccc2)nnc1C1CCCCC1`, the inhibition was -6.8%.

Take `CCOC(=O)CNC(=O)Cc1ccc(Cl)cc1`: the inhibition was -9.2%.

`c1csc(CNc2nc3ccccc3n2CCN2CCOCC2)c1`: the inhibition is 1.1%.

For `CCOC(=O)c1[nH]cnc1C(=O)Nc1cccc(OC)c1`, the inhibition is -3.5%.

In the case of `CCC(=O)Nc1nc2ccccc2n1Cc1ccc(Cl)cc1`, the inhibition is 101% (active).

For `NC(=O)CSc1nnc(CNc2cccc(Cl)c2)n1CCc1ccccc1`, the inhibition is -6.6%.

Turning to `CCn1c(SCC(=O)N/N=C(\C)c2ccco2)nnc1-c1ccccc1`, the inhibition is -25.7%.

With `CC(C)c1cc(C(=O)O)on1`, the inhibition is -10.1%.

Consider `O=C(NCCc1ccccc1)C1CCC(=O)N1CCc1ccccc1` (stereo not given), for which the inhibition was 2%.

For the compound `CCC(CC)=N/N=C/c1c(O)n(CC)c2cc(C3=NNC(=O)CC3)ccc12`, the inhibition is 60.5% (active).

On to `Cc1ccc(S(=O)(=O)CNC(=O)c2ccccc2)cc1`, for which the inhibition is -6.8%.

For the compound `Cc1c(/C=C/C(=O)c2cccs2)cnn1C`, the inhibition was 20.7%.

On to `CCOC(=O)C1CCN(CCC(=O)Nc2ccc(C)cc2)CC1`, for which the inhibition was -32.1%.

For the compound `CCN1CCN(C(=O)c2cc(COc3ccc4ncccc4c3)on2)CC1`, the inhibition is 26.3%.

In the case of `N#Cc1ccccc1NC(=O)CSc1nnc(-c2ccncc2)o1`, the inhibition was 4.5%.

For `COc1ccc(C(=O)C(CN2CCOCC2)c2ccccc2)cc1` (stereo not given), the inhibition is 38%.

As to `CCOC(=O)C1CCN(c2ccc(-c3cccs3)nn2)CC1`, the inhibition was -0.9%.

Take `O=C(c1ccc(S(=O)(=O)Cc2ccccc2F)c([N+](=O)[O-])c1)N1CCCCCC1`: the inhibition is 1%.

Consider `CCC(=O)Nc1c2c(nn1-c1ccc(OC)cc1)CSC2`, for which the inhibition was -5.8%.

Turning to `O=C(NCc1ccco1)C12CN(Cc3ccccc3)CC1C(c1ccc([N+](=O)[O-])cc1)=NO2` (stereo not given), the inhibition is 10.3%.

Take `CCn1c2ccccc2c2cc(/C=N/NC(=O)c3ccccc3)ccc21`: the inhibition is 41.4%.

Take `CCOC(=O)c1nnn(CC(=O)NC(=O)Nc2ccccc2)c1C(=O)OCC`: the inhibition was -7.4%.

With `O=C(NNC(=S)Nc1ccc(Cl)c(Cl)c1)c1cccc([N+](=O)[O-])c1`, the inhibition is -11.1%.

Turning to `CN(Cc1ccccc1)c1nc(N)c([N+](=O)[O-])c(Nc2cccc(F)c2)n1`, the inhibition was -10.7%.

In the case of `O=C(O)/C=C/c1ccccc1[N+](=O)[O-]`, the inhibition is 2.2%.

As to `CCc1ccnc(NC(=O)NS(=O)(=O)c2ccc(C)cc2)c1`, the inhibition is -11.9%.

Consider `CCN(CCO)Cc1cc(=O)oc2c(C)c(C)ccc12`, for which the inhibition was 8.5%.

`Cn1cc(Br)c(C(=O)n2cc(Br)cn2)n1`: the inhibition was -7.4%.

On to `COc1ccc(C(=O)NNC(=O)Nc2ccc(C)cc2)cc1`, for which the inhibition was -1.6%.

Turning to `CCCCOc1ccc(CN2CCSCC2)cc1`, the inhibition was -28.4%.
